Experimental findings from the supplement of paper PMC10503962 are described below.

This assay has as its system Trichuris muris adult worms. In words: mean motility score (Paragon pixel variance) of adult worms (arbitrary units); higher = more motile worms, i.e. less anthelmintic effect; extreme values may be limits of the assay. Particulars: 100 µM; 24 h. An outline of the steps: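 Single adult Trichuris muris worms, recovered from infected NOD SCID mice, were exposed to drug at 100 μM (1% v/v DMSO) in 100 μL RPMI-1640 with antibiotics in 96-well plates for 24 h at 37°C and 5% CO2. The plates were then filmed on an automated phenotyping platform. The motility score was calculated through Paragon pixel-variance analysis and averaged across replicate wells, with three worms in three wells per drug on three separate occasions.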
In the case of `OCC(O)CO` [glycerin], the mean motility score worked out at 3460.
Under `CC(=O)O[C@]1(C(C)=O)CC[C@H]2[C@@H]3C=C(Cl)C4=CC(=O)CC[C@]4(C)[C@H]3CC[C@@]21C` [chlormadinone acetate] stands 2750.
With `CNCCCN1c2ccccc2CCc2ccccc21` [desipramine], the mean motility score worked out at 1090.
In turn, `CC(=O)c1c(C)c2cnc(Nc3ccc(N4CCNCC4)cn3)nc2n(C2CCCC2)c1=O` [palbociclib] came in with a mean motility score of 1970.
As for `CNC[C@H](O)c1ccc(O)c(O)c1` [epinephrine], the figure is 3270; as for `CN1CCC(=C2c3ccccc3C=Cc3ccccc32)CC1` [cyproheptadine], 417.
Under `CO/N=C(\C(=O)N[C@@H]1C(=O)N2C(C(=O)[O-])=C(COC(N)=O)CS[C@H]12)c1ccco1.[Na+]` [cefuroxime sodium] stands 2610; under `Cl.Nc1c2c(nc3ccccc13)CCCC2` [tacrine hydrochloride], 2770; under `NS(=O)(=O)c1cc2c(cc1Cl)NC(CSCc1ccccc1)=NS2(=O)=O` [benzthiazide], 3040.
Under `CCOC(=O)[C@H](CCc1ccccc1)N[C@@H](C)C(=O)N1Cc2cc(OC)c(OC)cc2C[C@H]1C(=O)O.Cl` [moexipril hydrochloride] stands 3680.
Consider `CC(=O)Nc1cccc(-n2c(=O)n(C3CC3)c(=O)c3c(Nc4ccc(I)cc4F)n(C)c(=O)c(C)c32)c1` [trametinib], for which the mean motility score was 2980.
Under `Nc1ncnc2c1ncn2[C@@H]1O[C@H](CO)[C@@H](O)[C@H]1O` [adenosine] stands 3520; under `Cl.N=C(N)NC(=O)c1nc(Cl)c(N)nc1N` [amiloride hydrochloride], 2260.
As for `Nc1ccccc1NC(=O)c1ccc(CNC(=O)OCc2cccnc2)cc1` [entinostat], the figure is 2720.
As for `CCCN(CCc1cccs1)[C@H]1CCc2c(O)cccc2C1` [rotigotine], the figure is 3100; as for `Clc1ccc2c(c1)C(N1CCNCC1)=Nc1ccccc1O2` [amoxapine], 804.
Molecule `CC(c1cc2ccccc2s1)N(O)C(N)=O` (stereo not drawn) [zileuton] returned a mean motility score of 3310.
As for `CN(C(=O)CN(CCO)CC(=O)N(C)C(C)(C)Cc1ccccc1)C(C)(C)Cc1ccccc1` [oxethazaine], the figure is 184.
Under `CNC[C@H](O)c1cccc(O)c1` [phenylephrine] stands 3950.
As for `COC(=O)C1=C(C)NC(C)=C(C(=O)OC)C1c1ccccc1[N+](=O)[O-]` [nifedipine], the figure is 1260; as for `CCCc1cc(C(N)=S)ccn1` [protionamide], 2460; as for `CCCCOc1ccc(C(=O)CCN2CCCCC2)cc1.Cl` [dyclonine hydrochloride], 3270.
As to `Oc1ncnc2[nH]ncc12` [allopurinol], the mean motility score stood at 4000.
Under `Cc1c(-c2ccccc2)oc2c(C(=O)OCCN3CCCCC3)cccc2c1=O` [flavoxate] stands 4070; under `CC(CCc1ccc(O)cc1)NCCc1ccc(O)c(O)c1` (stereo not drawn) [dobutamine], 2870.
Under `COC1=CC(=O)C[C@@H](C)[C@]12Oc1c(Cl)c(OC)cc(OC)c1C2=O` [griseofulvin] stands 1250.
As for `CN(C)C(=N)N=C(N)N.Cl` [metformin hydrochloride], the figure is 4240; as for `CCCCc1nc(Cl)c(CO)n1Cc1ccc(-c2ccccc2-c2nn[nH]n2)cc1` [losartan], 3650; as for `CC(=O)O` [acetic acid], 2710.
As for `CS(=O)(=O)Nc1ccc([N+](=O)[O-])cc1Oc1ccccc1` [nimesulide], the mean motility score amounted to 1.33.
For the molecule `COc1ccc2cccc(CCNC(C)=O)c2c1` [agomelatine], the mean motility score came to 3270.
For the molecule `CO[C@@]1(NC(=O)CSCC#N)C(=O)N2C(C(=O)[O-])=C(CSc3nnnn3C)CS[C@@H]21.[Na+]` [cefmetazole sodium], the mean motility score turned out to be 2040.
As to `Clc1cc(Cl)c(OCC#CI)cc1Cl` [haloprogin], the mean motility score came out at 2180.
Take `CC1=C(C(=O)O)N2C(=O)[C@@H](NC(=O)[C@H](N)c3ccccc3)[C@H]2SC1` [cephalexin]: the mean motility score came to 4830.
Turning to `Nc1ccn([C@H]2CC[C@@H](CO)O2)c(=O)n1` [zalcitabine], the mean motility score came out at 3920.
As for `Cc1onc(-c2ccccc2)c1-c1ccc(S(N)(=O)=O)cc1` [valdecoxib], the figure is 3610.
In turn, `CCn1nc(C(=O)O)c(=O)c2cc3c(cc21)OCO3` [cinoxacin] displayed a mean motility score of 1110.
As for `C[C@H]1O[C@@H](O[C@H]2[C@@H](O)C[C@H](O[C@H]3[C@@H](O)C[C@H](O[C@H]4CC[C@@]5(C)[C@H](CC[C@@H]6[C@@H]5CC[C@]5(C)[C@@H](C7=CC(=O)OC7)CC[C@]65O)C4)O[C@@H]3C)O[C@@H]2C)C[C@H](O)[C@@H]1O` [digitoxin], the figure is 3060.
